Records with an inconclusive call do not appear. The source made the active and inactive calls. How the source made its calls, unless noted: active means hit-call score of the fitted dose curve at least 0.9, where 1 is the maximum; inconclusive means response in the unintended direction; inactive means score below 0.9.
How the values were obtained:
[1] = TOX21_p53_BLA_p2_viability: Viability Assessment in the Tox21 HCT-116 p53 Agonism Beta-lactamase Assay, Phase 2 (AID 2283591);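 further: compound exposure lasted 16 h at 37 °C; actives lower the ATP signal meaning cytotoxicity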
Procedure, shortened: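 HCT-116 p53-bla cells (4000/well) rested 5 h at 37C, then received compounds in DMSO (217-fold dilution) for 16 h at 37C, 5% CO2. After the CCF4 read, CellTiter-Glo was added; ATP luminescence was read after 30 min at room temperature.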

[2] = target: Cellular tumor antigen p53 (Homo sapiens) (UniProt P04637); test: TOX21_p53_BLA_p2_ratio: Tox21 HCT-116 p53 Agonism Beta-lactamase Assay, Ratio, Phase 2 (AID 2283592)
Chain of Cellular tumor antigen p53 (Homo sapiens) (P04637 whole entry, looked up): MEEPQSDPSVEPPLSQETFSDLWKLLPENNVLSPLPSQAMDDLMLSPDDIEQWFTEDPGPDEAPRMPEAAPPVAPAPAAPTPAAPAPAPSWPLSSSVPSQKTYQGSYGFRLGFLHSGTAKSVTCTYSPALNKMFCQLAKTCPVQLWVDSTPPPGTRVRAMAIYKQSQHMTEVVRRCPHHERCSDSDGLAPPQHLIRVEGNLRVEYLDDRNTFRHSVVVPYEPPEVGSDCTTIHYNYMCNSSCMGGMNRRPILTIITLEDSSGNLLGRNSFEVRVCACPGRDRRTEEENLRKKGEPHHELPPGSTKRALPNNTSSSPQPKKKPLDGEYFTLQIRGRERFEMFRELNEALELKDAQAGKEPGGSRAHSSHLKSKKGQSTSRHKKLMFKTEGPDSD
Procedure, shortened: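 Human colon HCT116 cells with an inducible p53 beta-lactamase reporter are exposed to test chemicals for 16 h at 37C. Reporter induction is read as the 460/530 nm emission ratio after CCF4-AM loading, normalized to DMSO.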

[3] = target: Cellular tumor antigen p53 (Homo sapiens) (UniProt P04637); test: TOX21_p53_BLA_p5_ratio: Tox21 HCT-116 p53 Agonism Beta-lactamase Assay, Ratio, Phase 5 (AID 2283599)
Procedure, shortened: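 HCT-116 cells carrying a p53-inducible beta-lactamase reporter were seeded at 4000 cells/well and dosed after 5 h with compound in DMSO (217-fold dilution). After 16 h at 37C, CCF4-AM substrate was added for 2 h, and the 460/530 nm emission ratio was scored as gain-of-signal versus DMSO.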

[4] = TOX21_p53_BLA_p5_viability: Viability Assessment in the Tox21 HCT-116 p53 Agonism Beta-lactamase Assay, Phase 5 (AID 2283600)
Procedure, shortened: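 Seeded cells (4000/well) settle 5 h before compound addition. Plates then incubate 16 h at 37C, receive FRET substrate for 2 h, and finally CellTiter-Glo, with luminescence measured after a 30 min room-temperature incubation.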

[5] = target: Cellular tumor antigen p53 (Homo sapiens) (UniProt P04637); test: TOX21_p53_BLA_p4_ratio: Tox21 HCT-116 p53 Agonism Beta-lactamase Assay, Ratio, Phase 4 (AID 2283601)
Procedure, shortened: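 HCT116 cells carrying an inducible beta-lactamase reporter were plated at 4000 cells/well, rested 5 h, then exposed to compounds in DMSO (217-fold dilution) for 16 h at 37C. CCF4-AM substrate was loaded 2 h at room temperature; 460/530 nm emission ratio scored gain-of-signal versus DMSO.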

[6] = TOX21_p53_BLA_p4_viability: Viability Assessment in the Tox21 HCT-116 p53 Agonism Beta-lactamase Assay, Phase 4 (AID 2283597);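 further: hits lower the luminescence signal meaning cytotoxicity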
Procedure, shortened: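 Luminescent ATP readout (CellTiter-Glo, 30 min, room temperature) in the same wells as the p53 bla ratio. HCT116 cells were treated for 16 h at 37C with DMSO-dissolved compounds.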

[7] = target: Thyroid hormone receptor alpha (Rattus norvegicus) + Thyroid hormone receptor beta (Rattus norvegicus) (UniProt P18113+P63059); test: TOX21_TR_LUC_GH3_Antagonist_Followup: Tox21 GH3 Thyroid Hormone Receptor Antagonism Luciferase Follow-Up Assay (AID 2283942)
Procedure, shortened: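 Rat pituitary GH3 cells with a TRα/TRβ-driven luciferase reporter, 5 h attachment, then 15 concentrations (92 uM to 5nM final) plus 1.0 nM T3 agonist, 24 h at 37C/5% CO2. ONE-Glo luminescence; signal change fitted against DMSO baseline.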

[8] = target: THRB (gene 7068) (UniProt P10828); test: TOX21_TRB_BLA_Antagonist_Followup_ratio: Tox21 Thyroid Hormone Receptor beta Antagonism Beta-lactamase (BLA) Follow-Up Assay, Ratio (AID 2283958)
Chain of THRB (gene 7068) (P10828 whole entry, looked up, the tested form may be a part): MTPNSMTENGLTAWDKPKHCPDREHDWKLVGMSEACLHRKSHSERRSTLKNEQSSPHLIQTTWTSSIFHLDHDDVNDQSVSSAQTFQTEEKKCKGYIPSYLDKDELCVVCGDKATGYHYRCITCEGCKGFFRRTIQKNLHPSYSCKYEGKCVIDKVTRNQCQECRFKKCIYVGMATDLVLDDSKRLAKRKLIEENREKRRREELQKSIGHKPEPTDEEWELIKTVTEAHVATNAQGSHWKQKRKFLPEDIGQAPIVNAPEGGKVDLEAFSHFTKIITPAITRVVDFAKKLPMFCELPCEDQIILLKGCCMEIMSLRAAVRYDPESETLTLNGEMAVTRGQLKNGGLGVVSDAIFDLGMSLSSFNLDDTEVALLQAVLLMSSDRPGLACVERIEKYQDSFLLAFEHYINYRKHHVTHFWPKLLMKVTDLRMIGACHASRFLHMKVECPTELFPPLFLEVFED
Procedure, shortened: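 HEK293T cells with a GAL4-TRb LBD fusion and UAS-bla reporter, 3,000 cells/well in phenol red-free DMEM with 2% charcoal-stripped FBS. Exposed 18 h at 37C to 11 concentrations in triplicate; CCF4 460:530 nm ratio after 2 h, DMSO-referenced.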

[9] = target: Retinoic acid receptor RXR-alpha (Homo sapiens) (UniProt P19793); test: TOX21_TR_RXR_BLA_Antagonist_Followup_ratio: Tox21 Thyroid Hormone Receptor beta Retinoid X Receptor alpha (RXRa) Antagonism Beta-lactamase (BLA) Follow-Up Assay, Ratio (AID 2283972)
Chain of Retinoic acid receptor RXR-alpha (Homo sapiens) (P19793 whole entry, looked up): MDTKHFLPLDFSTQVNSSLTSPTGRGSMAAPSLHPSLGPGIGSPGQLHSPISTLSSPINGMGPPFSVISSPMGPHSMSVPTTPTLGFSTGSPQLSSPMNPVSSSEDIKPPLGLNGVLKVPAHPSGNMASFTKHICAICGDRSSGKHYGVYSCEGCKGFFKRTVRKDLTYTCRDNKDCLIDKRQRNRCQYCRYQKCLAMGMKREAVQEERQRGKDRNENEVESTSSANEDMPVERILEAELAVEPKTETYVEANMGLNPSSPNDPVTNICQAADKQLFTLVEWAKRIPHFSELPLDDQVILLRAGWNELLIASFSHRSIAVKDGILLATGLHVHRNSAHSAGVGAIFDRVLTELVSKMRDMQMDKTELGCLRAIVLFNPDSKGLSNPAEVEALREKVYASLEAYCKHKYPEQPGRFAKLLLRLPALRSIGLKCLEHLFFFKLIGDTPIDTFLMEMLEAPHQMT
Procedure, shortened: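 Compounds were tested in triplicate at 11 concentrations on RXRa-bla HEK293T cells for 16 h. Substrate cleavage ratio, normalized to DMSO, gave the endpoint.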

[10] = TOX21_TR_RXR_BLA_Antagonist_Followup_viability: Viability Assessment in the Tox21 Thyroid Hormone Receptor beta Retinoid X Receptor alpha (RXRa) Antagonism Beta-lactamase (BLA) Follow-Up Assay (AID 2283979)
Procedure, shortened: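 RXRa-UAS-bla HEK293T cells seeded 2,500/well in phenol red-free DMEM with 2% charcoal-stripped FBS, attached 5 h, then exposed to compounds at 11 concentrations in triplicate for 16 h at 37C/5% CO2. Viability read by CellTiter-Glo ATP luminescence; bidirectional fit versus DMSO.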

[11] = target: PGR (gene 5241) (UniProt P06401); test: TOX21_PR_BLA_Followup_Agonist_ratio: Tox21 HEK293 Progesterone Receptor (PR) Agonism Beta-lactamase Follow-Up Assay, Ratio (AID 2283933)
Chain of PGR (gene 5241) (P06401 whole entry, looked up): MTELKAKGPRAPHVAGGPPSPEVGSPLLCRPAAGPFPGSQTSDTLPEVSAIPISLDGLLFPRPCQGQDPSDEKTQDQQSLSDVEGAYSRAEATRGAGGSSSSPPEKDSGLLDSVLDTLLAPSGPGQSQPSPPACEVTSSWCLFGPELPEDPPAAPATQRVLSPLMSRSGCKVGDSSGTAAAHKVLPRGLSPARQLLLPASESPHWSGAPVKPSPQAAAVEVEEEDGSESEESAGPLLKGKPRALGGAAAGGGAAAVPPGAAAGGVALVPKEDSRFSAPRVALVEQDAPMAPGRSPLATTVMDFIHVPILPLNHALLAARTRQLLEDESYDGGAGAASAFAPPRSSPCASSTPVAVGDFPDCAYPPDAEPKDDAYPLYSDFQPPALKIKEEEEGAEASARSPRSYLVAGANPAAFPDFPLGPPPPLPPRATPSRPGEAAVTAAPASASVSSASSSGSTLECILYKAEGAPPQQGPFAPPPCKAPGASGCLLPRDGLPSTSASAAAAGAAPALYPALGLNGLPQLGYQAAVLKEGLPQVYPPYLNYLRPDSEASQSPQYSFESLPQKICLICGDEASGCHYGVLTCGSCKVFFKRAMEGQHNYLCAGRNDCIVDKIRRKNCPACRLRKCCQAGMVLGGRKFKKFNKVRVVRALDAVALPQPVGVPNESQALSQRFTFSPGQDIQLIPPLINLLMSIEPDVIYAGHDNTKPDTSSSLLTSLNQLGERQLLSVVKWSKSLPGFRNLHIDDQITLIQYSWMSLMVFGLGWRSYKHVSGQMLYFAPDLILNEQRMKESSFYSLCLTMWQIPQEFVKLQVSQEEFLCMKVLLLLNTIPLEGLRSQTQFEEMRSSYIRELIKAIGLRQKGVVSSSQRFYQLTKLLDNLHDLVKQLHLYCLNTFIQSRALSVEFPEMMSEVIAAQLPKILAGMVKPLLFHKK
Procedure, shortened: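 PR-UAS-bla HEK293T cells in medium with 2% charcoal-stripped FBS were dosed after 6 h plating and incubated 16 h at 37C. LiveBLAzer FRET substrate was added for 2 h at room temperature. Cleaved/uncleaved substrate ratio fitted against DMSO; CellTiter-Glo viability run in the same wells.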

[12] = target: PGR (gene 5241) (UniProt P06401); test: TOX21_PR_BLA_Followup_Antagonist_ratio: Tox21 HEK293 Progesterone Receptor (PR) Antagonism Beta-lactamase Follow-Up Assay, Ratio (AID 2283934)
Procedure, shortened: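 PR-UAS-bla HEK293T cells, 3,000/well in 2% charcoal-stripped FBS, given compound plus 1nM R5020 agonist for 16 hr at 37C. Beta-lactamase FRET substrate 2 hours, ratio cleaved/uncleaved fluorescence; viability by CellTiter-Glo in same wells.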

[13] = TOX21_PR_BLA_Followup_Agonist_viability: Viability Assessment in the Tox21 HEK293 Progesterone Receptor (PR) Agonism Beta-lactamase Follow-Up Assay (AID 2283935);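 further: signal loss means lower viability so actives are cytotoxic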
Procedure, shortened: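 PR-UAS-bla HEK293T cells in 2% charcoal-stripped FBS medium, plated 6 hr before compound addition, exposed 16 hr at 37C. Viability read by CellTiter-Glo ATP luminescence after 30 min at room temperature, in the same wells as the beta-lactamase readout.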

[14] = TOX21_PR_BLA_Followup_Antagonist_viability: Viability Assessment in the Tox21 HEK293 Progesterone Receptor (PR) Antagonism Beta-lactamase Follow-Up Assay (AID 2283936);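 further: hits lower the luminescence signal meaning cytotoxicity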
Procedure, shortened: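 PR-UAS-bla HEK293T cells (3,000/well, 2% charcoal-stripped FBS) given compound plus R5020 agonist, 16 h at 37C. CellTiter-Glo added after bla read, 30 min at room temperature; luminescence loss indicates cytotoxicity.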

[15] = target: PGR (gene 5241) (UniProt P06401); test: TOX21_PR_LUC_Followup_Agonist: Tox21 HEK293 Progesterone Receptor (PR) Agonism Luciferase Follow-Up Assay (AID 2283937; active means hit-call score of the fitted dose curve at least 0.9, where 1 is the maximum; inactive means score below 0.9)
Procedure, shortened: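 HEK293-PR-A-luc cells, conditioned 5 days in 10% charcoal-stripped FBS medium, seeded 3,000/well for 5 h, then compound-treated 16 h at 37C. ONE-Glo luminescence read after 30 min at room temperature; gain of signal versus DMSO.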

[16] = TOX21_PR_LUC_Followup_Agonist_viability: Viability Assessment in the Tox21 HEK293 Progesterone Receptor (PR) Agonism Luciferase Follow-Up Assay (AID 2283941);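 further: loss of signal means cytotoxicity so actives lower viability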
Procedure, shortened: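 HEK293-PR-A-luc cells, kept in 10% charcoal-stripped FBS medium, were treated with compounds for 16 h at 37C. Viability read as cellular ATP by luciferase-coupled luminescence; loss of signal indicates cytotoxicity.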

[17] = CCTE_Harrill_HTTr_Viability_MCF7: CCTE's 6-hour Cell Viability Assessment for the High-Throughput Transcriptomics (HTTr) Platform, in MCF-7 cells cultured in DMEM + 10% fetal bovine serum, Harrill Lab (AID 2284010; active means hit-call score of the fitted dose curve at least 0.9, where 1 is the maximum; inactive means score below 0.9)
Procedure, shortened: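 MCF-7 cells in DMEM + 10% FBS, 384-well, exposed 6 h to an eight-point dilution series. Membrane integrity scored by high-content imaging of propidium iodide exclusion; bidirectional fit versus DMSO.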

[18] = CCTE_Harrill_HTTr_Apoptosis_MCF7: CCTE's 6-hour Apoptosis Assessment for the High-Throughput Transcriptomics (HTTr) Platform, in MCF-7 cells cultured in DMEM + 10% fetal bovine serum, Harrill Lab (AID 2284011; active means hit-call score of the fitted dose curve at least 0.9, where 1 is the maximum; inactive means score below 0.9)
Procedure, shortened: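 Apoptosis in MCF-7 cells grown in DMEM with 10% fetal bovine serum was scored after a six hour exposure by high content imaging of caspase-3/7 activation (CellEvent Caspase 3/7 Green), with DMSO serving as negative control and baseline.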

Measured: AC50

CCNc1nc(NC(C)CC)nc(OC)n1 (stereo not drawn)
active: [4] 0.12 nM
inactive: [1] | [2] | [3] | [5]

CN1c2cc(O)c(N=NC(N)=O)cc2CC1S(=O)(=O)O (stereo not drawn)
inactive: [1] | [2] | [3]

Nc1ccn(C[C@@H](CO)OCP(=O)(O)O)c(=O)n1
inactive: [1] | [2] | [3] | [4]

CCCCCCCCN
inactive: [1] | [2] | [3] | [4]

NS(=O)(=O)c1cc2c(cc1Cl)NC(CC1CCCC1)NS2(=O)=O (stereo not drawn)
inactive: [1] | [2] | [3] | [4]

COc1ccc(/C=C/C(=O)Nc2ccccc2C(=O)O)cc1OC
active: [7] 2700 nM
inactive: [1] | [2] | [6] | [4] | [8] | [9] | [10]

O=[N+]([O-])c1ccc(/C=N\O)o1
inactive: [1] | [2] | [3] | [5]

CCCCCCN
inactive: [1] | [2] | [3] | [4]

Cc1c(Cn2ccnc2)c2ccccc2n1CCC(=O)O
inactive: [1] | [2] | [3] | [4] | [5]

O=C(O)c1cc(=O)c2ccccc2o1
inactive: [1] | [2] | [4] | [5]

C[C@@H]1C\C=C/C=C/C=C/C=C/[C@H](O[C@@H]2O[C@H](C)[C@@H](O)[C@H](N)[C@@H]2O)C[C@@H]2O[C@](O)(C[C@@H](O)C[C@@H]3O[C@@H]3/C=C\C(=O)O1)C[C@H](O)[C@H]2C(=O)O
inactive: [1] | [2] | [3]

CC(N)CCCC(C)(C)O (stereo not drawn)
inactive: [1] | [2] | [4]

N=C(N)N
inactive: [1] | [2] | [4] | [5]

CC1(C)[C@@H]2CC[C@]3(C2)[C@@H]1C(=O)CCC3(C)C
inactive: [1] | [2] | [6] | [4] | [5]

CCN(CC)CCNC(=O)c1cc(Br)c(N)cc1OC
inactive: [1] | [2] | [4] | [5]

CC1(N)CCC(C(C)(C)N)CC1 (stereo not drawn)
inactive: [1] | [2] | [3] | [4]

N#CCc1ccccc1[N+](=O)[O-]
inactive: [1] | [2] | [3] | [4] | [5]

CN(C)CCc1c[nH]c2ccc(C[C@H]3COC(=O)N3)cc12
inactive: [1] | [2] | [3] | [4] | [5]

OC[C@@H](O)C(O)[C@@H](O)CO (stereo partly drawn)
inactive: [1] | [2] | [3] | [4]

CC(=O)SC[C@@H](C)C(=O)N1CCC[C@H]1C(=O)N[C@@H](Cc1ccccc1)C(=O)O
inactive: [1] | [2] | [3] | [4]

CN1CCN(C(=O)C2CCCCC2)CC1
inactive: [1] | [2] | [4]

O=P(O)(O)C(O)(Cn1ccnc1)P(=O)(O)O
inactive: [1] | [2] | [3] | [4] | [5]

O=c1[nH]cnc2nc[nH]c12
inactive: [1] | [2] | [3] | [5]

CC1(C)S[C@@H]2[C@H](N=CN3CCCCCC3)C(=O)N2[C@H]1C(=O)O
inactive: [1] | [2] | [6] | [4] | [5]

CCCCCCCCCC(=O)N(C)C
inactive: [1] | [2] | [3] | [4]

CC(C)CN(C[C@@H](O)[C@H](Cc1ccccc1)NC(=O)O[C@@H]1CCOC1)S(=O)(=O)c1ccc(N)cc1
inactive: [1] | [2] | [4]

CCc1ccc(C)cc1
inactive: [1] | [2] | [4]

C[N+](C)(C)CCCCCCCCCC[N+](C)(C)C
inactive: [1] | [2] | [4] | [5]

C=CCOc1cc(Cl)ccc1C(=O)NCCN(CC)CC
inactive: [1] | [2] | [3] | [5]

CC(=O)OCC(=O)[C@@]1(O)CC[C@H]2[C@@H]3CCC4=CC(=O)C=C[C@]4(C)[C@@]3(F)[C@@H](O)C[C@@]21C
inactive: [1] | [2] | [6] | [4] | [5] | [12] | [13] | [14] | [16]
active: [11] 16900 nM | [15] 123 nM

C=CCCCCCCCCCCCCCCCC
inactive: [1] | [2] | [6] | [5]

C=C(C)C(=O)OCC[N+](C)(C)C
active: [3] 72900 nM
inactive: [1] | [2] | [5]

C[C@@H]1CC[C@H]2C(C)(C)[C@H]3C[C@@]12CC[C@@]3(C)O
inactive: [1] | [2] | [6] | [4] | [5]

O=c1[nH]c(=O)c2ccccc2o1
inactive: [1] | [2] | [3]

CCOC(=N)CC(=O)OCC
inactive: [1] | [2] | [6] | [17] | [18]
